Like-named read-outs stand apart in the source and are kept apart here. In all, about 13,000 compounds went through this assay and about 3,200 (25%) showed an effect of 50% or more. This is one part of the list.

This assay deals with P. falciparum stage V gametocytes. Further details: BacTiter-Glo ATP luminescence viability of purified stage V gametocytes in 384-well plates, per cent inhibition versus DMSO. The note with it: 48 h, 5 µM, inhibitor.

`CCc1cc(OC)c(C(=O)NC2CCN(C[C@H](O)c3ccnc4ccc(OC)cc34)CC2)cc1Br` [TCMDC-141169]: the % Inhibition (as a rule, the relative decrease from the control value, in per cent) is reported as -16.9%.

For the compound `Oc1ccccc1CNC1CCCCC1NCc1ccccc1O` (centres unmarked) [TCMDC-138468], the “% Inhibition” value is given as 62.18%.

Take `CN(C)c1ccc2c(c1)Sc1cc(N(C)C)ccc1N2C(=O)CCCC(=O)O` [TCMDC-125778]: the “% Inhibition” value came out at 104%.

For `O=C(/C=C/c1ccc(Cl)c(Cl)c1)NCCCCCCN1CCCN(C(=O)Nc2ccc(Cl)c(Cl)c2)CC1` [TCMDC-135933], the “% Inhibition” value is reported as 52.33%.

On to `OC(CNc1ccnc(Nc2cccc(Cl)c2)n1)c1ccc(C(F)(F)F)cc1` (centres unmarked) [TCMDC-136596], for which the “% Inhibition” value worked out at -49.28%.

For `CCOc1ccc2nccc([C@@H](O)[C@@H]3C[C@@H]4CCN3C[C@@H]4CC)c2c1` [TCMDC-125547], where the note is “% Inhibition”, the “% Inhibition” value was -52.19%.

With `CN(C)C(=O)c1ccc(CN(Cc2cccc(OC(C)(C)C)c2)Cc2ccc3c(c2)OCCO3)cc1` [TCMDC-136614], the “% Inhibition” value is listed as 66.69%.

Regarding `CCOc1ccc(N2C(N)=NC(N)=NC2(C)C)cc1` [TCMDC-124280], the “% Inhibition” value was 3.734%.

Regarding `Cc1nc(-c2cccc(NCc3ccccc3)c2)[nH]c1C` [TCMDC-133419], the “% Inhibition” value amounted to -26.98%.

On to `Cc1nc2nc(N)nc(N)c2c(C)c1Cc1ccccc1Cl` [TCMDC-137668], for which the “% Inhibition” value amounted to -12.71%.

`Cc1[nH]c2ccc(NS(C)(=O)=O)cc2c1C1CCN(CC2CCN(C(=O)/C=C/c3ccc(Cl)c(Cl)c3)CC2)CC1` [TCMDC-140125]: the “% Inhibition” value is given as -39.53%.

As for `O=C(Nc1ccc(-c2nc3ccccc3[nH]2)cc1)c1cccc([N+](=O)[O-])c1` [TCMDC-123637], the “% Inhibition” value is -11.52%.

As for `CCS(=O)(=O)Nc1ccc2[nH]cc(C3CCN(CCC4CCN(C(=O)/C=C/c5ccc(Cl)c(Cl)c5)CC4)CC3)c2c1` [TCMDC-139930], the “% Inhibition” value stood at 78.45%.

For `CCn1c(-c2nonc2N)nc2c(C#CC(C)(C)O)ncc(OCCNCCc3ccc(OC)cc3)c21` [TCMDC-136364], the “% Inhibition” value was 100.7%.

Take `Cc1nn(-c2ccccc2)c2c1C(c1ccc(C(C)C)cc1)N1C(=N2)N(Cc2ccccc2)c2ccccc21` (stereo not drawn) [TCMDC-123903]: the “% Inhibition” value came to -90.94%.

As for `Cn1c2ccccc2c2c3ccccc3c(CNC(CO)(CO)CO)cc21` [TCMDC-137747], the “% Inhibition” value is 1.595%.

For `NC(N)=Nc1nc(-c2ccc(NCc3ccc(CNc4cccc(-c5csc(N=C(N)N)n5)c4)cc3)cc2)cs1` [TCMDC-140699], the “% Inhibition” value is listed as 83.03%.

Regarding `O=C(Nc1ccccc1)N(Cc1ccccc1-c1cccc(CNCc2ccc3c(c2)OCO3)c1)C1CCN(Cc2ccccc2)CC1` [TCMDC-140582], the “% Inhibition” value was 47.74%.

As to `O=C(c1cccc(Br)c1)N1CCN(c2ccc([N+](=O)[O-])c(NC3CC3)c2)CC1` [TCMDC-123536], the “% Inhibition” value is 60.19%.

As for `CC(Cc1ccc(COc2ccc(CC(CO)NCCc3cccc(Cl)c3)cc2)cc1)NCCc1cccc(Cl)c1` (stereo not drawn) [TCMDC-139844], the “% Inhibition” value worked out at 116.5%.

Regarding `COc1ccc(CNCc2ccc(F)cc2)cc1-c1ccc(S(=O)(=O)NCCN2CCCC2)c(C)c1` [TCMDC-132224], the “% Inhibition” value was found to be 105.7%.

`CC(Cc1ccc(OCc2ccc(CCN(C)C)cc2)cc1)NCCc1cccc(Cl)c1` (stereo not drawn) [TCMDC-139644]: the “% Inhibition” value was 101.3%.

On to `O=C(/C=C/c1ccc(Cl)c(Cl)c1)N1CCC(CN2CCC(c3c[nH]c4cc(C(F)(F)F)ccc34)CC2)CC1` [TCMDC-139860], for which the “% Inhibition” value was 22.64%.

As for `OC(CNCc1ccccc1OCc1ccccc1)c1cccc(C(F)(F)F)c1` (centres unmarked) [TCMDC-140299], the “% Inhibition” value is 10.62%.

With `O=C(Nc1ccccc1Br)c1cn(-c2ccccc2)nc1-c1cccc([N+](=O)[O-])c1` [TCMDC-124624], the “% Inhibition” value was 18.14%.

Take `O=C(/C=C/c1ccc(Cl)c(Cl)c1)N1CCC(CN2CCC(Cc3cc4ccccc4[nH]3)CC2)CC1` [TCMDC-140231]: the “% Inhibition” value is on record as 13.2%.

Take `CCc1cc(NC2CCN(C)CC2)nc(Nc2cccc(OC)c2)n1` [TCMDC-134002]: the “% Inhibition” value was 40.04%.

Take `CC(=O)c1ccccc1OCCSc1nnc(Cc2cccs2)n1C1CCCCC1` [TCMDC-123554]: the “% Inhibition” value was -19.51%.

Regarding `COc1ccc(-c2ccc(NC(=O)c3cccc(Cl)c3)cc2)cc1CNC(C)C` [TCMDC-132524], the “% Inhibition” value is reported as 39.19%.

Take `COc1ccc2ncc(F)c(CCN3CCC[C@H](CNCc4ccc5c(n4)NC(=O)CS5)C3)c2n1` [TCMDC-136318]: the “% Inhibition” value was 98.5%.

For `O=C(N/C(=C/c1cccc([N+](=O)[O-])c1)c1nc2ccccc2[nH]1)c1cccc(Br)c1` [TCMDC-123667], the “% Inhibition” value is 25.9%.

For `CCCOc1ccc(CCCON2C(N)=NC(N)=NC2(C)C)cc1` [TCMDC-131757], the “% Inhibition” value is reported as 14.14%.

Regarding `CCNc1cc(C)nc(Nc2ccc(NC(=O)c3ccccc3Cl)cc2)n1` [TCMDC-124986], the “% Inhibition” value is on record as -9.535%.

With `CC(C)(C)CCN1CCC(CNC(=O)c2cc(-c3cccc(C(F)(F)F)c3)cs2)C1` (stereo not drawn) [TCMDC-134425], the “% Inhibition” value is 78.38%.

Turning to `CCCCOc1cc2[nH]cc(C(=O)OCC)c(=O)c2cc1OCCCC` [TCMDC-137523], the “% Inhibition” value is given as 63.76%.

As to `c1ccc(CN2CCC(NCc3ccccc3-c3cccc(CNC4CCCC4)c3)CC2)cc1` [TCMDC-140472], the “% Inhibition” value is listed as 106.9%.

As for `N#Cc1ccc(-c2ccc(OCC(O)CN3CCCN(C(=O)C(c4ccc5c(c4)OCO5)N4CCN(C/C=C/c5ccccc5)CC4)CC3)cc2)cc1` (centres unmarked) [TCMDC-141496], the “% Inhibition” value is on record as 18.87%.

`COC1(C)Oc2ccc3cccc([N+](=O)[O-])c3c2C1=O` (centres unmarked) [TCMDC-131378]: the “% Inhibition” value turned out to be -5.605%.

Regarding `Cc1cc(Nc2cccc(Cl)c2)nc2ccc(NC(=O)c3ccc(=O)[nH]c3)cc12` [TCMDC-125285], the “% Inhibition” value is on record as -92.28%.

Regarding `O=[N+]([O-])c1ccc(CNCCCCCCNCc2ccc([N+](=O)[O-])c3ccccc23)c2ccccc12` [TCMDC-137830], the “% Inhibition” value is 10.64%.

For the compound `CN(C)CCCNCc1ccc(-c2ccc(CNCCOc3ccccc3)cc2)cc1` [TCMDC-141457], the “% Inhibition” value is given as 91.94%.

Source of the values: article PMC4552634, “A New Set of Chemical Starting Points with Plasmodium falciparum Transmission-Blocking Potential for Antimalarial Drug Discovery” (PLoS ONE, 2015).
